Data from the supplement of paper PMC9446081.
Out of some 39,000 compounds screened, about 220 (0.56%) showed activity. The list comes from a sample in which actives are over-represented; it also holds similar structures and randomly drawn compounds. A number with no mark means an inactive call.

test system: Escherichia coli K-12 BW25113; assay: relative growth (OD600 normalised to plate interquartile mean) (fraction); higher = less growth inhibition, active = 0.2 or less; details: 50 µM; LB; incubation time: overnight (16-24 h)
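Also: Wild-type cells incubated without shaking, value is the mean of two biological replicates.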

For `COC12C(COC(N)=O)C3=C(C(=O)C(C)=C(N)C3=O)N1CC1NC12` (configuration not stated), which relative growth is on record?
The relative growth was 0.0503 (active).

`C[C@H](CO)N1C[C@H](C)[C@@H](CN(C)Cc2ccc(Oc3ccccc3)cc2)Oc2ccc(NC(=O)C3CC3)cc2C1=O` was tested. Which relative growth did it give?
Its relative growth is 0.915.

With `CC[C@@H](O)C[C@H]1CC[C@H]([C@@H](C)C(=O)O[C@@H](C)C[C@H]2CC[C@H]([C@@H](C)C(=O)O[C@@H](C)C[C@H]3CC[C@H]([C@@H](C)C(=O)O[C@@H](C)C[C@H]4CC[C@H]([C@@H](C)C(=O)O)O4)O3)O2)O1` as the compound, how does the relative growth read?
The relative growth was 1.06.

Which relative growth does the source give for `CC1(C)SC2C(NC(=O)C(N)c3ccccc3)C(=O)N2C1C(=O)[O-].[Na+]` (configuration not stated) here?
The relative growth was 1.06.

How did the relative growth turn out when `O=C(NN=Cc1ccc([N+](=O)[O-])o1)c1ccc(O)cc1` was run?
Its relative growth is 0.973.

`CC[C@@H](C)[C@H]1O[C@@]2(CC[C@@H]1C)C[C@H]1C[C@@H](CC=C(C)[C@@H](O[C@H]3C[C@@H](OC)[C@@H](O[C@H]4C[C@@H](OC)[C@@H](O)[C@@H](C)O4)[C@@H](C)O3)[C@@H](C)C=CC=C3CO[C@H]4[C@@H](O)C(C)=C[C@@H](C(=O)O1)[C@]34O)O2.CO[C@H]1C[C@@H](O[C@@H]2[C@@H](OC)C[C@@H](O[C@@H]3C(C)=CC[C@@H]4C[C@@H](C[C@@]5(CC[C@@H](C)[C@H](C(C)C)O5)O4)OC(=O)[C@@H]4C=C(C)[C@H](O)[C@@H]5OCC(=CC=C[C@@H]3C)[C@@]45O)O[C@@H]2C)O[C@@H](C)[C@@H]1O` was tested. Which relative growth did it give?
The relative growth was 1.

How did the relative growth turn out when `CCC1OC(=O)C(C)C(OC2CC(C)(OC)C(O)C(C)O2)C(C)C(OC2OC(C)CC(N(C)C)C2O)C(C)(O)CC(C)C(=NOCOCCOC)C(C)C(O)C1(C)O` (configuration not stated) was run?
The relative growth was 0.613.

How did the relative growth turn out when `CCC(=O)OC1C(OC2C(C)C(OC3CC(C)(OC)C(O)C(C)O3)C(C)C(=O)OC(CC)C(C)(O)C(O)C(C)C(=O)C(C)CC2(C)O)OC(C)CC1N(C)C.CCCCCCCCCCCCOS(=O)(=O)O` (configuration not stated) was run?
The relative growth was 0.953.

For `CCC1OC(=O)C(C)C(OC2CC(C)(OC)C(O)C(C)O2)C(C)C(OC2OC(C)CC(N(C)C)C2O)C(C)(O)CC(C)C(=O)C(C)C(O)C1(C)O` (configuration not stated), which relative growth is on record?
The relative growth was 0.408.

How did the relative growth turn out when `NCC[C@H](O)C(=O)N[C@@H]1C[C@H](N)[C@@H](O[C@H]2O[C@H](CN)[C@@H](O)[C@H](O)[C@H]2O)[C@H](O)[C@H]1O[C@H]1O[C@H](CO)[C@@H](O)[C@H](N)[C@H]1O` was run?
The relative growth was 0.0379 (active).

For `Cc1noc(C)c1NC(=O)N(C)C[C@@H]1Oc2ncc(C#CCN(C)C)cc2C(=O)N([C@H](C)CO)C[C@@H]1C`, which relative growth is on record?
The relative growth was 0.979.

How did the relative growth turn out when `Cc1nnc(SCC2=C(C(=O)O)N3C(=O)[C@@H](N)[C@H]3SC2)s1` was run?
Its relative growth is 1.

For `CCC(=O)O[C@H]1[C@H](O[C@@H]2[C@@H](C)[C@H](O[C@H]3C[C@@](C)(OC)[C@@H](O)[C@H](C)O3)[C@@H](C)C(=O)O[C@H](CC)[C@@](C)(O)[C@H](O)[C@@H](C)C(=O)[C@H](C)C[C@@]2(C)O)O[C@H](C)C[C@@H]1N(C)C`, which relative growth is on record?
The relative growth was 0.947.

How did the relative growth turn out when `CC[C@H]1OC(=O)[C@H](C)[C@@H](O[C@H]2C[C@@](C)(OC)[C@@H](O)[C@H](C)O2)[C@H](C)[C@@H](O[C@@H]2O[C@H](C)C[C@H](N(C)C)[C@H]2O)[C@](C)(O)C[C@@H](C)C(=O)[C@H](C)[C@@H](O)[C@]1(C)O` was run?
The relative growth was 0.0484 (active).

`COc1ccccc1S(=O)(=O)N(C)C[C@H]1OCc2cn(nn2)CCCC(=O)N([C@@H](C)CO)C[C@H]1C` was tested. Which relative growth did it give?
Its relative growth is 1.05.

How did the relative growth turn out when `CCC1OC(=O)CC(O)C(C)C(OC2OC(C)C(OC3CC(C)(O)C(O)C(C)O3)C(N(C)C)C2O)C(CC=O)CC(C)C(=O)C=CC(C)=CC1COC1OC(C)C(O)C(OC)C1OC.O=C(O)C(O)C(O)C(=O)O` (configuration not stated) was run?
The relative growth was 1.09.

With `CC[C@H]1OC(=O)[C@H](C)[C@@H](O[C@H]2C[C@@](C)(OC)[C@@H](O)[C@H](C)O2)[C@H](C)[C@@H](O[C@@H]2O[C@H](C)C[C@H](N(C)C)[C@H]2O)[C@](C)(O)C[C@@H](C)CN(C)[C@H](C)[C@@H](O)[C@]1(C)O` as the compound, how does the relative growth read?
Its relative growth is 0.0562 (active).

`CO[C@@]12[C@@H]3N[C@@H]3CN1C1=C(C(=O)C(N)=C(C)C1=O)[C@@H]2COC(N)=O` was tested. Which relative growth did it give?
The relative growth was 0.0651 (active).

`NC[C@H]1O[C@H](O[C@@H]2[C@H](O)[C@@H](O[C@H]3O[C@H](CO)[C@@H](O)[C@H](N)[C@H]3O)[C@H](N)C[C@@H]2N)[C@H](O)[C@@H](O)[C@@H]1O` was tested. Which relative growth did it give?
Its relative growth is 0.983.

`C[C@@H](O)[C@H]1C(=O)N2C(C(=O)O)=C(SCCNC=N)C[C@H]12` was tested. Which relative growth did it give?
The relative growth was 1.01.

How did the relative growth turn out when `O=C1CN(N=Cc2ccc(-c3ccc([N+](=O)[O-])cc3)o2)C(=O)[N-]1.[Na+]` was run?
Its relative growth is 1.06.

Which relative growth does the source give for `NC[C@H]1O[C@H](O[C@H]2[C@H](O)[C@@H](O[C@H]3O[C@H](CO)[C@@H](O)[C@H](N)[C@H]3O)[C@H](N)C[C@@H]2N)[C@H](N)[C@@H](O)[C@@H]1O` here?
The relative growth was 0.0328 (active).

`O=C(/C=C/c1cccc(-c2cn(-c3cccc(C(=O)N4CCC5(CC4)C(=O)NCN5c4ccccc4)c3)nn2)c1)NO` was tested. Which relative growth did it give?
The relative growth was 0.972.

Which relative growth does the source give for `CC[C@H]1OC(=O)[C@H](C)[C@@H](O[C@H]2C[C@@](C)(OC)[C@@H](O)[C@H](C)O2)[C@@H](C)[C@@H](O[C@H]2O[C@H](C)C[C@H](N(C)C)[C@H]2O)[C@](C)(O)C[C@@H](C)C(=O)[C@H](C)[C@@H](O)[C@]1(C)O` here?
Its relative growth is 0.375.

With `CN[C@@H]1[C@H](O[C@H]2[C@H](O[C@@H]3[C@@H](O)[C@H](O)[C@@H](NC(=N)N)[C@H](O)[C@H]3NC(=N)N)O[C@@H](C)[C@]2(O)C=O)O[C@@H](CO)[C@H](O)[C@H]1O` as the compound, how does the relative growth read?
The relative growth was 0.972.

For `COC(=O)CCC(C)C1CCC2C3C(O)CC4CC(O)CCC4(C)C3CC(O)C12C` (configuration not stated), which relative growth is on record?
The relative growth was 1.03.

Which relative growth does the source give for `NCCC(O)C(=O)NC1CC(N)C(OC2OC(CN)C(O)C(O)C2O)C(O)C1OC1OC(CO)C(O)C(N)C1O.O` (configuration not stated) here?
The relative growth was 0.0465 (active).
